From the supplement of paper PMC11732987, “Enantioselective OTUD7B fragment discovery through chemoproteomics screening and high-throughput optimisation” (Communications Chemistry, 2025)

Tests used:
Assay in all cases: log2 ratio of Biotin-Ahx-Ub-VS probe labelling (fragment/DMSO); higher = less target engagement (more negative = stronger competition), active = hit call of the paper (q ≤ 0.05, log2 ratio ≤ -1)
Details in all cases: compound concentration: 200 uM; treatment time: 3 h
USP19 = target: T1, USP19 (UniProt O94966)
T1 sequence (whole entry): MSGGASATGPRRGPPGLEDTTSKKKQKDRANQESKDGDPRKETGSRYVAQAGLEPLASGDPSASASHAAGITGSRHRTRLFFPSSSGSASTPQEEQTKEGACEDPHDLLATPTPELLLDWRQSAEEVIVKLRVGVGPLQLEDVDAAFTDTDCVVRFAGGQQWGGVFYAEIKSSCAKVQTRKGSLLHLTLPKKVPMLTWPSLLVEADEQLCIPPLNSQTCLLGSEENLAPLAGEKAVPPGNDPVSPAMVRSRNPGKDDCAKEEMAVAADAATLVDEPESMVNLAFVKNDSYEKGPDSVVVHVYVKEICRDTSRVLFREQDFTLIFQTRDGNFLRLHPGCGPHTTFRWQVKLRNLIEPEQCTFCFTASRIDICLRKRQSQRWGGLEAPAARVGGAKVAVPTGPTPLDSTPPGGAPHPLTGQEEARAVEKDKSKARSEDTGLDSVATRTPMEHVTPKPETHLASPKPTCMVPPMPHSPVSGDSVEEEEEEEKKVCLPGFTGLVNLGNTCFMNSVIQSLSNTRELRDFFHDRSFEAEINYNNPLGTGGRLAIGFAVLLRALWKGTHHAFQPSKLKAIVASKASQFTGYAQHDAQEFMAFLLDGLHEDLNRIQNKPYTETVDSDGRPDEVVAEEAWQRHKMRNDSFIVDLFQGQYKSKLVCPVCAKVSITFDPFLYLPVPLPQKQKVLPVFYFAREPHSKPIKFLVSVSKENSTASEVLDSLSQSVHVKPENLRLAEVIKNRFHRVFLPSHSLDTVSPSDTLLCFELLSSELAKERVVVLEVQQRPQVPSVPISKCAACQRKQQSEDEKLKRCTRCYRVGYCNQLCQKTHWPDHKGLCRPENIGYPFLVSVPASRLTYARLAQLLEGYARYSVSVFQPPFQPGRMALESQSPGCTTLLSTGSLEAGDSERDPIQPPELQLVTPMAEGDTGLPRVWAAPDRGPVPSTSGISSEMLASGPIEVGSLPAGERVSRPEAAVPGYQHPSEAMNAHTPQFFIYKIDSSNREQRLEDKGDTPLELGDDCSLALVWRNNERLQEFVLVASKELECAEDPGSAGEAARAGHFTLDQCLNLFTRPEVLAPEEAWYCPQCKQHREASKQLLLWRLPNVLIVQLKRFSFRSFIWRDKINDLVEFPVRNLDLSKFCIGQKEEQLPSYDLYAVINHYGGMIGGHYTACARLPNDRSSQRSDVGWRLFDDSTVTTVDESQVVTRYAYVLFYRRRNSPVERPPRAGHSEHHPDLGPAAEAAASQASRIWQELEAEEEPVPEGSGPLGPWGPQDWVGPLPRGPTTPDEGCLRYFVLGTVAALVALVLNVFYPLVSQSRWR
How it was run: (§1)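 HEK293T lysate, 495 µg per sample in Tris/CHAPS/IGEPAL buffer with protease inhibitors, was treated in triplicate with fragment at 200 µM or vehicle for 3 h and then with Biotin-Ahx-Ub-VS at 0.5 µM final for 1 h. Labelled DUBs were NeutrAvidin-enriched, digested with LysC and trypsin, and run by diaPASEF LC-MS/MS. Spectronaut label-free quantities were global-median-normalised, and values are average log2 fragment/vehicle ratios by unpaired t-test on proteins with ≥2 unique peptides.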

USP24 = USP24 (UniProt Q9UPU5)
How it was run: as §1

USP25 = target: T2, USP25 (UniProt Q9UHP3)
T2 sequence (whole entry): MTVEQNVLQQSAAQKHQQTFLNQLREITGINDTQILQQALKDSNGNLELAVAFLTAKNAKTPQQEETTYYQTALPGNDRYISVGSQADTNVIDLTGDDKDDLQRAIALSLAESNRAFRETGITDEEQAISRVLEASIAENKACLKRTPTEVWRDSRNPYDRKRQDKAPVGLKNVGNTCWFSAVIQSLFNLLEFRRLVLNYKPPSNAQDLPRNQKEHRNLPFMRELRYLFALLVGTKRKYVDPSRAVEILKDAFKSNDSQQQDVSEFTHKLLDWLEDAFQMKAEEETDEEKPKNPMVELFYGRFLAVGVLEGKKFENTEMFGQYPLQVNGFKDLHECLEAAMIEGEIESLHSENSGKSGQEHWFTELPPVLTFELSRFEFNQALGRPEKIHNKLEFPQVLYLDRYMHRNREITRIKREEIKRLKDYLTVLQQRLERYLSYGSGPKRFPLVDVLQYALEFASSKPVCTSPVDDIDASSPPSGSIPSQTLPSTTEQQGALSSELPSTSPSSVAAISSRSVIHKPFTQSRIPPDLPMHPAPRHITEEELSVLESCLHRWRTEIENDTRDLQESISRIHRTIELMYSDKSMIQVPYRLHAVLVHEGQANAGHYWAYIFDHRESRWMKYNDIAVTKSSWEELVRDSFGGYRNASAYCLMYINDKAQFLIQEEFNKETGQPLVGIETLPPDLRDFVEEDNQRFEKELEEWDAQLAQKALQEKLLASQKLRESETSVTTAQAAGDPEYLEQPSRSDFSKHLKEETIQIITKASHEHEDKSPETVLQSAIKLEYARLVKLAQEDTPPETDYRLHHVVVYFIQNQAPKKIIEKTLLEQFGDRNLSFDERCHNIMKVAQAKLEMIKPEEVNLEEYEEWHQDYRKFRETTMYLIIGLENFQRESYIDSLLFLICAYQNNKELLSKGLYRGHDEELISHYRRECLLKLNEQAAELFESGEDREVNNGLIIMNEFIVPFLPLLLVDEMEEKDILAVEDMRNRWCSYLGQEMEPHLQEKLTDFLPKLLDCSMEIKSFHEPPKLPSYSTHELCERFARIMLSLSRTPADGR
How it was run: as §1

USP28 = target: T3, USP28 (UniProt Q96RU2)
T3 sequence (whole entry): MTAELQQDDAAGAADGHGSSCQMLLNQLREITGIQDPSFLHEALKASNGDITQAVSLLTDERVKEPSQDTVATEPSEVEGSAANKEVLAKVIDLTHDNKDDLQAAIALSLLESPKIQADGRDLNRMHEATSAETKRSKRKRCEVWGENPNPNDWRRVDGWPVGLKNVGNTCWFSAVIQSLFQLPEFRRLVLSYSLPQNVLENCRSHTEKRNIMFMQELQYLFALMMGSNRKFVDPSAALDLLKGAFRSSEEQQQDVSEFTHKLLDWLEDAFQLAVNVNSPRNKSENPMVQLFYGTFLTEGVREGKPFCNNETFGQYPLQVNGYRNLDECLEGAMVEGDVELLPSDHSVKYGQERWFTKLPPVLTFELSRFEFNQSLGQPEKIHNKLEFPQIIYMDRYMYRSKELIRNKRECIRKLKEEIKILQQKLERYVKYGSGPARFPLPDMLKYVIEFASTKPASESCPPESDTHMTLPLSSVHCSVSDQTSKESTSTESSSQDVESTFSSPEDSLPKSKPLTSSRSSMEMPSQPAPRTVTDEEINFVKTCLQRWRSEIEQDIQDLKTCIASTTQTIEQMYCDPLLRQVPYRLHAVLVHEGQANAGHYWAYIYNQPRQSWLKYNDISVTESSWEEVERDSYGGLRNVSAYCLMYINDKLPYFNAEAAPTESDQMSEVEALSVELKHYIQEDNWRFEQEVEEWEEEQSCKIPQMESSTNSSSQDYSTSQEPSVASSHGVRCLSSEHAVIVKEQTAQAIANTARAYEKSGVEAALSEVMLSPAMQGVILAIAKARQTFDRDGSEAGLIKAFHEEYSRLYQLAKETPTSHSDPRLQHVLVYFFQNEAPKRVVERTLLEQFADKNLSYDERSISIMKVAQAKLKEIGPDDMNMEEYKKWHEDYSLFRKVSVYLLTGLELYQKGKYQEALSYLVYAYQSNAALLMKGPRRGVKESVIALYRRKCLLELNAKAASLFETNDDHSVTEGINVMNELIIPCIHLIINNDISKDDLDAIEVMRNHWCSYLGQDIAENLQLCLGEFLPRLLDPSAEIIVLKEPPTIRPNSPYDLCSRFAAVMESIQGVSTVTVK
How it was run: as §1

Measured: log2 ratio of Biotin-Ahx-Ub-VS probe labelling

USP24, sequence (Q9UPU5 whole entry): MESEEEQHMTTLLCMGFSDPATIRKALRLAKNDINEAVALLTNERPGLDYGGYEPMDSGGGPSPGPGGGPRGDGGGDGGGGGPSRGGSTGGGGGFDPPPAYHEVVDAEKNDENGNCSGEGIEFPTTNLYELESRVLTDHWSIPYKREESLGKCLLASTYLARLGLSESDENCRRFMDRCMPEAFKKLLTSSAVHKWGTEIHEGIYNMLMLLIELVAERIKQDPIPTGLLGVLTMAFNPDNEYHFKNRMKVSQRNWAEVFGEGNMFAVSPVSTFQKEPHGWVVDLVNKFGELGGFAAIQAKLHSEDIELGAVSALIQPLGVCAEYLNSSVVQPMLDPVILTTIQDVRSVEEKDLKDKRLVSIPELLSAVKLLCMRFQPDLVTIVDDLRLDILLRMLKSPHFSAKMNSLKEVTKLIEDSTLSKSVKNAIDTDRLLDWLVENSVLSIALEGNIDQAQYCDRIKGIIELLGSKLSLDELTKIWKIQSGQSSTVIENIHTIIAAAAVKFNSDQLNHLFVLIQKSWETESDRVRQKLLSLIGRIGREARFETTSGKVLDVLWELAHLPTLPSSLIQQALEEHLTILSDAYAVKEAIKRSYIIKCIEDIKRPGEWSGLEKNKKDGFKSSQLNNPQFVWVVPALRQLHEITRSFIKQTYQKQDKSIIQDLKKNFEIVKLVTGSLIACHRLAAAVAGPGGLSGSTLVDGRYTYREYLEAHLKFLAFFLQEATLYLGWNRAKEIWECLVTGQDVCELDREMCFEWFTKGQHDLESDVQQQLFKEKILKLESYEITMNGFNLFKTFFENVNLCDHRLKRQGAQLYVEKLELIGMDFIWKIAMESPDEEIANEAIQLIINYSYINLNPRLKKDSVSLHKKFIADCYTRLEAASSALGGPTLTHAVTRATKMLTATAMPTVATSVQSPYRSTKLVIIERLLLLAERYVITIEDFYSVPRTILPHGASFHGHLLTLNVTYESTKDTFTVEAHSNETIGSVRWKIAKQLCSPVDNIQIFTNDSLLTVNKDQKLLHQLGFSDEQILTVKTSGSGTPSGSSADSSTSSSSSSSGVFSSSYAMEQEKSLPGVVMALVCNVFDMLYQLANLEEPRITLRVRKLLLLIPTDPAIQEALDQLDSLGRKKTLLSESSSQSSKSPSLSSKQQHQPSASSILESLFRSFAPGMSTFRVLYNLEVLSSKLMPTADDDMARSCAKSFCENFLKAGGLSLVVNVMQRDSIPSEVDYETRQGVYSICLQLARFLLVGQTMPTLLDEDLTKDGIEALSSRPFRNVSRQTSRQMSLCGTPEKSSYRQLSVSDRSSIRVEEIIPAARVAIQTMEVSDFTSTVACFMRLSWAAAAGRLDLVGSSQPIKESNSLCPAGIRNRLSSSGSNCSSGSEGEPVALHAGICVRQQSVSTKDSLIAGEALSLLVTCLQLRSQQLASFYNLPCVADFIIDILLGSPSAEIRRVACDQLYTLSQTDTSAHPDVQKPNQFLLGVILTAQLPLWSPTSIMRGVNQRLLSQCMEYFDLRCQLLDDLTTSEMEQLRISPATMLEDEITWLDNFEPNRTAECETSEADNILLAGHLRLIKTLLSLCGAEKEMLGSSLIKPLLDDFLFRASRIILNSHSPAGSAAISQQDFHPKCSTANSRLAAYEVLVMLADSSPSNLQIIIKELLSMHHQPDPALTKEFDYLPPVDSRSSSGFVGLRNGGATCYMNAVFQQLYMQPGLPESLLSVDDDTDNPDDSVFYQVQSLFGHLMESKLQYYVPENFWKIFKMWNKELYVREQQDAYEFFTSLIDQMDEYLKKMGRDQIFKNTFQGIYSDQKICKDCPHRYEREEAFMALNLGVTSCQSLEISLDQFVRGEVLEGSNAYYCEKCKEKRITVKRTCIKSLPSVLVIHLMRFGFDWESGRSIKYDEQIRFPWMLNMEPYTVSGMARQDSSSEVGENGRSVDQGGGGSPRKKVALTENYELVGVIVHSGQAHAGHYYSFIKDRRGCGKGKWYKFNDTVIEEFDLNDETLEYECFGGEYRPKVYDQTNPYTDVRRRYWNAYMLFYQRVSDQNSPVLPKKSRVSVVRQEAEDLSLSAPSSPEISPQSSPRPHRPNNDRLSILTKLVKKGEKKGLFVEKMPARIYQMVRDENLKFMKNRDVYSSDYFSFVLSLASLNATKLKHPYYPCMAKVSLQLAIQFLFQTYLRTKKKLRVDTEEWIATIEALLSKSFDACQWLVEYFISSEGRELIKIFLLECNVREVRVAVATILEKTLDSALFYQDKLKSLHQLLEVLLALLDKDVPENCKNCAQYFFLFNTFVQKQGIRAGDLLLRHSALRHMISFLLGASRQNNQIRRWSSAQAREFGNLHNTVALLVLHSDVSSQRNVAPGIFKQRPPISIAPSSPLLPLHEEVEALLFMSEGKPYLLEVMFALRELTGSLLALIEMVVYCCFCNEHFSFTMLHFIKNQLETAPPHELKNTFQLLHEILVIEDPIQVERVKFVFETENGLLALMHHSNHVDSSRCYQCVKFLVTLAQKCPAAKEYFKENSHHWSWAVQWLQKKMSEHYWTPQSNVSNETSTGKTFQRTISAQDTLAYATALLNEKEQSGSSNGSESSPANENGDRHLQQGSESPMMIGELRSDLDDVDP

O=C(CCl)NC1CCC2(CC1)OCCO2
inactive: USP19 -0.189 | USP24 -0.301 | USP25 -0.49 | USP28 -0.665
